For 106 compounds, Potency and activity change, negative = growth inhibition results are on record in PubChem BioAssay AID686978 (National Center for Advancing Translational Sciences (NCATS), 2013).

Where “and” joins values, the source holds several entries; their conditions need not be identical. Equal values may be shown once. The whole screen tested about 420,000 compounds, of which about 64,000 (15%) were called active. Another 27% or so got no clear call; they are omitted. Not all results are given here. A call without a number means that no potency is given here. A number with no mark means an inactive call. Calls come from the whole dose curve; as a rule, active = well fitted inhibition curve with a large enough effect; inconclusive = small, poorly fitted or top-dose-only effect; inactive = flat fitted curve, though single readings scatter.
Potency is the fitted concentration of half-maximal effect.

The experiment in a line: qHTS for Inhibitors of human tyrosyl-DNA phosphodiesterase 1 (TDP1): qHTS in cells in absence of CPT. Note: nearly all actives have a fitted effect of over 55% in size. To be noted: DT40 Tdp1-/- hTDP1 cells, no CPT, ATP luminescence, 48 h; activity change, negative = growth inhibition: at 46.2 µM (top of the series). The method in brief:
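Stably hTDP1-transfected Tdp1-null chicken DT40 cells were treated with library compounds minus camptothecin and grown for at least 48 hr at 37 °C, after which cellular ATP was quantified by luminescence.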
As for `COc1ccc(N2C(=O)CC(N3CCC(C(N)=O)CC3)C2=O)cc1` (stereo unspecified), the Potency entry is “inactive”.
Still for that read-out and setting: next, `CCn1c(C(O)c2cc(OC)ccc2OC)nc2ccccc21` (stereo unspecified): “inactive”; `CN(C)S(=O)(=O)N1CCN(c2ccc([N+](=O)[O-])cc2)CC1`: “inactive”; `CCc1nc2nc(C)c(NS(=O)(=O)c3ccc4c(c3)CCCC4)c(=O)n2[nH]1`: “inactive”.
With `CS(=O)(=O)N1CCC2(CC1)CN(c1ccncc1)C2`, the Potency result is “inactive”.
On to `CCOc1ccc(CN2CCC(n3nccc3NC(=O)C3CC3)CC2)cc1CO`, for which the Potency result was “inactive”.
Regarding `O=C(c1cccc(Cl)c1)N1CCN(Cc2ccccc2)CC1`, the Potency result was “inactive”.
The same measure, in the same setting: next, `CCOC(=O)C1CCN(C(=O)CN2C(=O)NC(C)(c3ccc4cc(OC)ccc4c3)C2=O)CC1` (stereo unspecified): 10.3 µM (active).
The same measure, in the same setting: next, `Cc1nn(C)c(Oc2ccc(Cl)cc2)c1C=O`: “inactive”; `Cc1nnc(SCC2=C(C(=O)O)N3C(=O)C(NC(=O)Cn4nc(C)c(Cl)c4C)C3SC2)s1` (stereo unspecified): “inactive”; `CCC(C)(NC(=O)c1ccccn1)C(=O)NC1CCCCC1` (stereo unspecified): “inactive”.
The same measure, in the same setting: for `O=C(Nc1ccc(N2CCOCC2)c(Cl)c1)c1ccc(S(=O)(=O)N2CCOCC2)cc1` the value was 14.6 µM (active); for `O=C(c1ccc2c(c1)OCCO2)C1CCN(S(=O)(=O)c2cccc(F)c2)CC1`, “inactive”.
Take `Cc1ccc(CC2CC(=O)N(c3ccc4c(c3)OCCO4)C2=O)cc1` (stereo unspecified): the Potency entry is “inactive”.
Still for that read-out and setting: next, `CC1CCc2sc3nc(N4CCN(CCO)CC4)n4ncnc4c3c2C1` (stereo unspecified): “inactive”.
The same measure, in the same setting: next, `Cc1nc(C)c(C(=O)N(c2ccc(C)c(C)c2)C(C(=O)NCc2ccco2)c2ccccc2)s1` (stereo unspecified): “inactive”; `COc1ccc(C(=O)Nc2ccc3c(c2)OCO3)cc1OC`: “inactive”; `CC1CCCN(CC(=O)Nc2cc(Cl)ccc2Oc2ccccc2)C1` (stereo unspecified): 16.4 µM (active).
On the same count and under the same terms, for `Cc1cccc(OCC(=O)OCC(=O)Nc2ccc(Cl)cn2)c1` the value was “inactive”; for `COC(=O)COc1ccc2oc(=O)cc(C)c2c1`, “inactive”; for `CN(CC(=O)Nc1ccc(Cl)cc1)C(=O)CNC(=O)c1ccc2ccccc2c1`, “inactive”.
Take `CCOC(=O)CSc1nnc(CNC(=O)c2ccco2)n1-c1ccc(F)cc1`: the Potency entry was “inactive”.
On the same count and under the same terms, next, `O=C(Cc1ccccc1)Nc1ccc(C(=O)Nc2ccccc2C(=O)O)cc1`: “inactive”; `O=C(Nc1cccc(C(F)(F)F)c1)c1cc(Br)cc(Br)c1O`: 13.3 µM (active).
Still for that read-out and setting: for `O=C(Cc1ccc(NC(=O)C2CCCN(C(=O)CCc3ccccc3)C2)cc1)Nc1ccc(C(=O)N2CCOCC2)cc1` (stereo unspecified) the value was 18.4 µM (active); for `C[C@H](CO)N1C[C@H](C)[C@@H](CN(C)C(=O)c2cnccn2)Oc2ncc(Br)cc2C1=O`, “inactive”; for `O=C(O)CSc1nccn1-c1cccc(Cl)c1`, “inactive”.
On the same count and under the same terms, for `CCCCNCc1ccc(SC)cc1` the value was “inactive”; for `CCC(C)CN1C(=O)CN(S(C)(=O)=O)CC1(C)C(=O)Nc1ccc2c(c1)OCCO2` (stereo unspecified), “inactive”.
As for `CCOc1ccc(OCC)c(NC(=O)CN(c2ccc(C)cc2)S(=O)(=O)c2c(C)n[nH]c2C)c1`, the Potency was 29.1 µM (active).
Regarding `O=C(NCC(=O)N1CCN(c2ncc(C(F)(F)F)cc2Cl)CC1)c1ccc(Br)o1`, the Potency is 18.4 µM (active).
Regarding `CCCCCc1c(Cc2ccccc2)ncn1CCc1ccccc1OC`, the Potency was 2.59 µM (active).
Same read-out and setting: next, `NS(=O)(=O)c1ccc(CCNC(=O)c2ccc(Cl)cc2[N+](=O)[O-])cc1`: “inactive”; `CCCCCc1c(-c2ccc(OC)c(OC)c2)ncn1CCc1ccccc1OC`: 2.59 µM (active).
For `OCCc1ccc(NCCc2ccco2)cc1`, the Potency entry is “inactive”.
Turning to `O=C(O)C1CCN(c2ccc([N+](=O)[O-])cc2[N+](=O)[O-])CC1`, the Potency entry is “inactive”.
The same measure, in the same setting: next, `COC(=O)c1ccc2nc(-c3ccc(F)cc3)c(Cc3ccc(C)cc3)n2c1`: “inactive”; `CN(C)c1ccc(/C=N/Nc2cc(N3CCOCC3)nc(N3CCOCC3)n2)cc1`: “inactive”.
Take `Nc1ccc(S(=O)(=O)NC(=O)c2ccccc2)cc1`: the Potency entry was “inactive”.
On the same count and under the same terms, for `O=C(COc1ccc(Cl)cc1)NCCSc1ccccc1` the value was “inactive”; for `Cc1nc2ccccc2c(=O)n1NC(=O)c1ccc(Cl)c([N+](=O)[O-])c1`, “inactive”.
Regarding `CCCn1c(N)c(C(=O)CSc2nnc3n2CCCCC3)c(=O)[nH]c1=O`, the Potency entry was “inactive”.
Still for that read-out and setting: for `COc1ccc(NC(=O)C2CCC(CNc3c(N4CCCCC4)c(=O)c3=O)CC2)c(OC)c1` (stereo unspecified) the value was “inactive”; for `COc1ccc(C/C(N)=N/OC(=O)c2ccco2)cc1OC`, “inactive”.
Still for that read-out and setting: for `COc1ccc(N2CCN(Cc3nc4c(c(=O)[nH]c(=O)n4C)n3Cc3ccc(Cl)cc3)CC2)cc1` the value was “inactive”; for `O=C(C1=C[C@H](c2coc3ccccc3c2=O)C[C@H](OCc2ccc(CO)cc2)O1)N1CCOCC1`, “inactive”; for `O=C1c2ccccc2C(Nc2ccc3c(c2)OCCO3)N1Cc1ccco1` (stereo unspecified), 14.6 µM (active).
Still for that read-out and setting: for `CCOC(=O)c1cc2c(nc1NC(=S)Nc1ccccc1)CC(C)(CC)OC2` (stereo unspecified) the value was “inactive”.
As for `O=C(COC(=O)CC1CC2CCC1C2)NC(=O)NC1CCCC1` (stereo unspecified), the Potency entry was “inactive”.
Take `C=CCNC(=O)c1ccccc1SCc1c(C)noc1C`: the Potency entry was “inactive”.
Still for that read-out and setting: next, `COCc1c(C(=O)N/N=C\c2cccnc2)nnn1-c1nonc1N`: “inactive”; `S=c1[nH]nc(-c2ccc(Cl)cc2)n1CC1CCCO1` (stereo unspecified): “inactive”; `Cc1ccc(S(=O)(=O)NCC(=O)N2CCOCCOCCOCCOCC2)cc1`: “inactive”.
On the same count and under the same terms, for `CCOc1cc(/C=N/n2cnnc2)c(Br)cc1O` the value was “inactive”.
For the compound `CC(=O)NC1(c2cccc(F)c2)CCN(CC(=O)NC(C)C)CC1`, the Potency entry was “inactive”.
`CCCCC/C=C\CC1OC1CCCCCCCC(=O)O` (stereo unspecified): the activity change, negative = growth inhibition is -12.2% [at 0.628 µM].
On to `O=C(O)c1ccccc1N=N/C(=N/Nc1cc(S(=O)(=O)O)ccc1O)c1ccccc1`, for which the Potency entry was “inactive”.
Same read-out and setting: next, `COCCOCCn1cnc2ccccc21`: “inactive”.
As for `Cc1nc(Cl)c(C#N)c2c1CCCC2`, the Potency result is “inactive”.
For `COC(=O)c1[nH]c2cccc(C)c2c1NC(=O)CN1CCCc2ccccc21`, the Potency was 20.6 µM (active).
Same read-out and setting: for `CCOC(=O)C1=C(C)N=c2s/c(=C\C(=O)OC)c(=O)n2C1c1ccc(OC)cc1` (stereo unspecified) the value was “inactive”; for `O=C(CCN1CCN(c2ccccc2)CC1)NNC(=S)Nc1ccccc1`, “inactive”.
Still for that read-out and setting: for `Cc1c(C(=O)Nc2cccc(Cl)c2)cn2c(nc3ccccc32)c1C#N` the value was 11.6 µM (active); for `CCN(C(=O)COC(=O)C1CCN(S(=O)(=O)c2ccc(C)c(C)c2)CC1)C1CCS(=O)(=O)C1` (stereo unspecified), “inactive”.
In the case of `OC(COc1ccc(Br)cc1)CN1CCCC1` (stereo unspecified), the Potency entry is “inactive”.
Regarding `CCN1C(=O)N[C@@H](c2ccccc2)[C@H](C(C)=O)[C@H]1C`, the Potency result is “inactive”.
Same read-out and setting: for `COC(=O)c1ccc(COc2cc([N+](=O)[O-])cc3cccnc23)cc1` the value was “inactive”; for `COc1cccc(NC(=O)NCCN2CCCCC2)c1`, “inactive”; for `CCOC(=O)c1ccc(-n2c(CCC(=O)O)ccc2-c2ccccc2)cc1`, “inactive”.
Still for that read-out and setting: next, `Cc1c(C(=O)N(C)CCc2cnn(C)c2)oc2c(F)cccc12`: “inactive”.
On the same count and under the same terms, next, `O=C(CCc1ccc(O)cc1)NN=Cc1cc(Br)ccc1O`: 5.8 µM (active).
In the case of `CC(CC(=O)Nc1cc(C(F)(F)F)ccc1Cl)c1ccccc1` (stereo unspecified), the Potency entry is “inactive”.
Same read-out and setting: next, `COc1cc2c(cc1OC)C(C(=O)Nc1cc(C)c(OC)c(C)c1)CC(=O)N2` (stereo unspecified): “inactive”; `COc1ccc2oc(=O)c(C(=O)N3CCN(c4ccccc4F)CC3)cc2c1`: “inactive”.
Still for that read-out and setting: next, `O=[N+]([O-])c1ccc(NS(=O)(=O)c2ccccc2)c(Cl)c1`: 20.6 µM (active).
Same read-out and setting: for `Cc1ccc(C2=Nc3c(ccc4ccccc34)C(c3ccncc3)=NN2)cc1` the value was 11.6 µM (active); for `COc1ccccc1CCNC(=O)CSc1nnc2ccc(-c3cccnc3)nn12`, “inactive”; for `Nc1ccn(C2CC(O)C(CO)O2)c(=O)n1` (stereo unspecified), “inactive”.
As for `Cc1cc(/C=C2/NC(=O)NC2=O)c(C)n1-c1cccnc1`, the Potency entry is “inactive”.
Take `COCCNc1cc(NCCOC)c([N+](=O)[O-])cc1[N+](=O)[O-]`: the Potency result was “inactive”.
For the compound `O=C(CNC(=O)c1n[nH]c2ccccc12)Nc1cc(Cl)ccc1Cl`, the Potency entry is “inactive”.
On the same count and under the same terms, for `COc1cccc(CCNC(=O)c2cccc(NC(=O)C3=C(C)OCCS3)c2)c1` the value was “inactive”.
Still for that read-out and setting: next, `CCOC(=O)CN1CCC(c2ccccc2)CC1`: “inactive”.
Same read-out and setting: for `COC(=O)[C@@H](Cc1ccccc1)NC(=O)NCCc1ccccc1` the value was “inactive”.
As for `Cc1ccc(-c2ccc(CN3C(C(C)C)C(=O)N(Cc4cn(CCC5OCCCO5)nn4)CCS3(=O)=O)cc2)cc1` (stereo unspecified), the Potency was 11.6 µM (active).
The same measure, in the same setting: next, `COCCNc1ncnc2c1nc1n2CCCC1`: “inactive”; `Oc1[nH]c2ccccc2c1N=Nc1c(F)c(F)c(F)c(F)c1F`: 13 µM (active); `CCCCc1ccc(NC(=S)NCCCN2CCOCC2)cc1`: “inactive”.
On the same count and under the same terms, next, `COC(=O)c1sc(N)c(C(=O)OC)c1COC(=O)CNS(=O)(=O)c1ccc(C)cc1`: “inactive”.
On the same count and under the same terms, for `CCc1noc(C)c1C(=O)N1CCCC(N2CCN(c3ccc(F)cc3)CC2)C1` (stereo unspecified) the value was “inactive”.
Take `Cn1c(=O)c2c(ncn2CCc2ccccc2)n(C)c1=O`: the Potency result was “inactive”.
Same read-out and setting: next, `Cn1c(=NC(=O)CSCC(=O)N2CCOCC2)sc2ccccc21`: “inactive”.
The same measure, in the same setting: next, `COc1ccc2oc(N)nc2c1`: “inactive”; `COc1cc(C(=S)NC2CCCCC2)ccc1O`: “inactive”.
On the same count and under the same terms, for `C=CCn1c(SCc2ccc(Cl)c(Cl)c2)nnc1C(CO)NC(=O)c1ccc(OC)cc1` (stereo unspecified) the value was 20.6 µM (active); for `COc1cc(NC(=O)N2CCOCC2)cc(OC)c1`, “inactive”.
As for `COc1ccccc1CNC(=O)[C@@H]1CCCN1C(=O)[C@@H]1Cc2ccccc2CN1C(=O)OC(C)(C)C`, the Potency is 16.4 µM (active).
Still for that read-out and setting: next, `COc1ccc(N2CCN(C(=O)c3ccccc3NC(=O)C3=C(C)OCCS3)CC2)cc1`: “inactive”; `COc1cc(OC)c2ccc(=O)oc2c1C(CCN1CCN(c2ccccc2)CC1)c1ccc2c(c1)OCO2` (stereo unspecified): 16.4 µM (active).
Still for that read-out and setting: for `CC(C)N(C(=O)Cn1c(SCC(=O)N2CCN(c3ccccc3)CC2)nc2ccccc21)C(C)C` the value was “inactive”.
The same measure, in the same setting: next, `COc1ccc2c(Cl)c(-c3nnco3)sc2c1`: “inactive”.
Regarding `CC(=O)N1CCN(S(=O)(=O)c2cccc(C(=O)NC3CCC(C)CC3)c2)CC1` (stereo unspecified), the Potency result was “inactive”.
The same measure, in the same setting: next, `COc1ccc(C(=O)Nc2ccc3nc(N4CCCCC4)cc(C)c3c2)cc1OC`: 14.6 µM (active) and 16.4 µM (active); `COc1ccc(C(=O)N(Cc2ccc(N(C)C)cc2)C2CCS(=O)(=O)C2)cc1` (stereo unspecified): “inactive”.
The same measure, in the same setting: next, `O=S(=O)(Cc1ccccc1)c1nc2ccccc2n1Cc1ccccn1`: “inactive”.
With `Cc1c(C(=O)NCCN(C)C)oc2ccc(S(=O)(=O)N3CCCC3)cc12`, the Potency result is “inactive”.
